# Test results as given in PubChem BioAssay (NCI).
# The panel holds about 83,000 compounds, 20% with a hit somewhere; the sample as a whole holds those more often.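 Each cell line was grown in a 96-well plate and treated with one concentration of compound for 48 hours. Values below 10 were considered active.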 A number with no mark means an inactive call. Calls of active or inactive are those of the source.
# Assays:
# Assay in all cases: NCI-60 one-dose screen, 48 h (100 = growth as untreated, 0 = no growth, -100 = all killed)
# Conditions in all cases: 10 µM unless noted
# DU-145 prostate = system: DU-145 prostate
# K-562 leukemia = system: K-562 leukemia
# MALME-3M melanoma = system: MALME-3M melanoma
# MDA-MB-231 breast = system: MDA-MB-231 breast
# RXF 393 renal = system: RXF 393 renal
# SF-268 CNS = system: SF-268 CNS
# SF-295 CNS = system: SF-295 CNS
# SF-539 CNS = system: SF-539 CNS
# UACC-257 melanoma = system: UACC-257 melanoma
# M14 melanoma = system: M14 melanoma
Structure (SMILES),growth (DU-145 prostate),growth (K-562 leukemia),growth (MALME-3M melanoma),growth (MDA-MB-231 breast),growth (RXF 393 renal),growth (SF-268 CNS),growth (SF-295 CNS),growth (SF-539 CNS),growth (UACC-257 melanoma),growth (M14 melanoma)
N#Cc1c(NC(=O)N2CCOCC2)n(-c2ccc(OC(F)(F)F)cc2)c2cc(F)ccc12,100%,8.91% (active),94.5%,73.7%,95.2%,114%,87.7%,87.7%,102%,96.7%
CC(=O)Nc1ccc(S(=O)(=O)Nc2ccc(-c3ccc4c(c3)NC(=O)/C4=C\c3ccc[nH]3)cc2)cc1,93.4%,64.8%,92.5%,88.7%,107%,112%,94.9%,84%,102%,100%
CCC(=O)c1cc(C(=O)OC)c2ccc3c4ccccc4ccc3n12,93.5%,91.5%,71.9%,69.9%,82.1%,89.3%,77.6%,88.2%,99.7%,105%
CC1=C(C(=O)Nc2ccccc2)C(c2ccc3ccccc3c2)n2c(nc3ccccc32)N1 (stereo not given),46.2%,43.8%,72.5%,5.61% (active),53.3%,72.5%,37%,81.8%,81.1%,66.6%
CCCCCCCCc1ccc(C(=O)Nc2ccc(C)c(OP(=O)(O)O)c2)cc1,101%,87%,102%,97.3%,113%,83.1%,91.2%,93.4%,102%,106%
Oc1ccc(F)c(Nc2nc(SCCN3CCOCC3)nc3c2cnn3CC(Cl)c2ccc(Br)cc2)c1 (stereo not given),34%,-3.32% (active),1.03% (active),-17.6% (active),-48.4% (active),24.1%,2.35% (active),17.3%,14.4%,18.8%
COc1cc(-c2ccc3ncnc(N4CCc5ccc(Cl)cc54)c3c2)cnc1Cl,10.6%,23.1%,34.9%,30.8%,-4.17% (active),40.2%,35%,24.8%,59.2%,29.8%
O=C(Cc1c(-c2ccccc2[N+](=O)[O-])n(-c2ncnc3c2c(-c2ccccc2)c(-c2ccccc2)n3Cc2ccccc2)[nH]c1=O)c1ccc(Cl)c(Cl)c1,32.2%,12%,-12.6% (active),33.5%,31.7%,30.9%,3.25% (active),38.2%,11.5%,14.6%
O=C1Nc2ccccc2/C1=C/C(=O)c1cc2ccccc2oc1=O,97.3%,14.5%,10.9%,97.6%,91.4%,105%,97.8%,102%,104%,101%
CN(C)CCOc1ccc(C(=O)C2[C@H](c3ccc(Cl)cc3)[C@@H](c3ccccc3)NC23C(=O)Nc2ccc(Cl)cc23)cc1 (stereo not given in full),-80.3% (active),-76.1% (active),-87.8% (active),-93.6% (active),-92% (active),-64% (active),-89.3% (active),-98.5% (active),-81.2% (active),-90.1% (active)
Cc1ccc(-c2cc(C(=O)N=Nc3c(O)[nH]c4ccc(F)cc34)c3ccccc3n2)cc1,51.1%,60.8%,48.4%,11%,109%,65.3%,98.7%,-39.7% (active),69%,79.6%
CCc1ccccc1-c1nc(CN[C@@H]2C[C@@H]3C[C@H]([C@H]2C)C3(C)C)c(C)o1,-74.9% (active),12.2%,-80.5% (active),-78.3% (active),-85.1% (active),6.04% (active),-93.5% (active),-96.5% (active),-75.8% (active),-83.5% (active)
O=C(N/N=C/c1ccc(B(O)O)s1)c1[nH]c2ccc(Br)cc2c1-c1ccccc1,-56.4% (active),2.64% (active),-96.2% (active),-88.1% (active),-94.3% (active),-37.2% (active),-98.1% (active),-98.8% (active),-77.4% (active),-67.4% (active)
COc1cc(CNC(=O)C[C@H](C)CCC=C(C)C)ccc1OCc1cn(-c2ccc(Cl)cc2Cl)nn1,90.5%,81.4%,79.3%,59.7%,14.1%,52.3%,41.8%,66.9%,92%,102%
Cc1ccc(S(=O)(=O)Nc2ccc(-c3ccc4c(c3)NC(=O)/C4=C\c3ccc[nH]3)cc2)cc1,65.6%,42.2%,90%,97.4%,96.4%,111%,93.8%,93.8%,110%,90.9%
COc1ccc2oc(=O)c(-c3csc(N/N=C(\C)c4cc(OC)c(OC)c(OC)c4)n3)cc2c1,101%,92.3%,85%,86.8%,85.7%,99.3%,92%,103%,106%,91.9%
COc1ccc2nc(NC(=O)c3ccc(N(C)C)cc3)sc2c1,83.4%,60.2%,72.7%,92.7%,110%,90.2%,59%,90%,80.6%,87.4%
